# Source: the supplement of paper PMC7801607
# What was measured:
# CHO = assay: % viability of CHO cells (MTT); higher = less toxic; conditions: 48 h
# How it was run: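 CHO cells were seeded at 10^6 cells/well in 200 µL and left overnight to attach. The medium was then replaced with fresh medium containing compound at 2 or 20 µM for 48 h. Survival was read colorimetrically with the tetrazolium (MTT) assay. Percent viability was expressed relative to untreated cells.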
# HepG2-A16-CD81 = assay: % inhibition of HepG2 viability (CellTiter-Glo); higher = more toxic; conditions: 5 µM
# [1] = tested on: Plasmodium falciparum NF54 stage IV/V gametocytes; assay: % inhibition of gametocyte viability (PrestoBlue); higher = more inhibition; conditions: 48 h
# How it was run: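 Stage IV/V NF54 gametocytes (2% gametocytaemia, 5% haematocrit, 100 µL/well) were exposed to compound at 1 or 5 µM. Incubation was 48 h at 37 °C, stationary and hypoxic, followed by 10 µL PrestoBlue for 2 h. Fluorescence at 612 nm was read on 70 µL of transferred supernatant. Percent inhibition of gametocyte viability was normalised to DMSO and kill controls from a single run.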
# [2] = tested on: Plasmodium falciparum NF54 asexual blood stage; assay: % inhibition of asexual blood stage proliferation (pLDH); higher = more inhibition; conditions: 72 h
# How it was run: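 Plasmodium falciparum NF54 ring-stage cultures (1% haematocrit, 2% parasitaemia) were exposed to compound at 2 or 20 µM in 96-well plates. Incubation was 72 h at 37 °C under 4% CO2, 3% O2 and 93% N2. Survival was read colorimetrically at 620 nm with the parasite lactate dehydrogenase assay. Percent inhibition of asexual proliferation was normalised to DMSO and kill controls, and the screen was run on two separate occasions.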
# [3] = tested on: Plasmodium falciparum NF54 stage IV/V gametocytes; assay: % inhibition of gametocyte viability (ATP bioluminescence); higher = more inhibition; conditions: 24 h
# How it was run: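 In 96-well plates, compound at 1 or 5 µM was added to 30,000 density-gradient-enriched stage IV/V NF54 gametocytes per well and incubated for 24 h at 37 °C. ATP readout used the Promega BacTiter Glo bioluminescence system. Percent inhibition of gametocyte viability comes from a single run, normalised to control wells.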
# [4] = tested on: Plasmodium falciparum NF54 stage IV/V gametocytes; assay: % inhibition of gametocyte viability (luciferase reporter); higher = more inhibition; conditions: 48 h
# How it was run: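 Percent inhibition was normalised to controls from a single run. Stage IV/V gametocytes of the NF54-Pfs16-GFP-Luc line, at 2% gametocytaemia and 2% haematocrit, were exposed to compound at 1 or 5 µM for 48 h at 37 °C under stationary, hypoxic conditions. Luminescence was then read from 30 µL lysate mixed with 30 µL Promega luciferin substrate on a GloMax-Multi+ reader with 10 s integration.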
# [5] = tested on: Plasmodium berghei ANKA liver stage in HepG2-A16-CD81; assay: % inhibition of liver stage parasite viability (luciferase); higher = more inhibition; conditions: 5 µM; 48 h
# Description: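 Single-concentration screen of the MMV Pandemic Response Box. P. falciparum NF54 asexual blood stages: pLDH assay, 72 h at 37 °C, 2 and 20 µM, n=2. Stage IV/V gametocytes (NF54): luciferase reporter (NF54-Pfs16-GFP-Luc, 48 h), ATP bioluminescence (24 h) and PrestoBlue (48 h) at 1 and 5 µM, n=1. P. berghei liver stage (luciferase in HepG2-A16-CD81, 48 h post infection) at 5 µM, n=4. All normalised to DMSO and kill controls as % inhibition.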
# 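Wherever % inhibition of HepG2 viability (CellTiter-Glo) is given: HepG2-A16-CD81 hepatoma cells plated as in the liver-stage assay but without sporozoites, with DMSO wells as negative and 25 µM puromycin as positive control.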
SMILES,% viability of CHO cells (CHO; 2 µM) [%],% viability of CHO cells (CHO; 20 µM) [%],% inhibition of HepG2 viability (HepG2-A16-CD81) [%],% inhibition of gametocyte viability ([1]; 1 µM) [%],% inhibition of gametocyte viability ([1]; 5 µM) [%],% inhibition of asexual blood stage proliferation ([2]; 2 µM) [%],% inhibition of asexual blood stage proliferation ([2]; 20 µM) [%],% inhibition of gametocyte viability ([3]; 1 µM) [%],% inhibition of gametocyte viability ([3]; 5 µM) [%],% inhibition of gametocyte viability ([4]; 1 µM) [%],% inhibition of gametocyte viability ([4]; 5 µM) [%],% inhibition of liver stage parasite viability [5] [%]
O=S(=O)(Nc1ccccc1)c1ccc(NC(=S)Nc2ccccc2)cc1,84.1,81.9,-1.98,7.06,6.95,43.6,45.2,< 0,< 0,< 0,< 0,25.7
O=[N+]([O-])c1ccc2c(CCc3c[nH]c4ccccc34)c[nH]c2c1,101,143,0.942,< 0,28,61.5,92.7,< 0,< 0,< 0,< 0,-60.7
Oc1cccc(C(Nc2nccs2)c2ccc3cccnc3c2O)c1 (stereo not drawn),57.5,42.1,9.72,24.1,65.5,80,91.8,< 0,59.3,7.2,57.3,20.6
O=C(NCc1ccc(F)cc1)c1c(O)c2ncccc2[nH]c1=O,121,91.5,5.33,< 0,20.1,54.8,31.4,3.16,< 0,5.58,< 0,14
Cc1cc(CCCOc2c(C)cc(-c3noc(C(F)(F)F)n3)cc2C)on1,103,125,7.06,6.7,35.6,44.6,65.2,4.65,5.28,10.6,< 0,-23.2
CS(=O)(=O)c1ccc(Oc2ccc(Cl)cc2)cc1,98.9,121,-1.85,21.5,13.8,28.1,69.1,< 0,< 0,< 0,< 0,9.76
O=C(Nc1cccc(C2=NCCN2)c1)c1ccc(-c2ccc(C(=O)Nc3cccc(C4=NCCN4)c3)cc2)cc1,90.2,96.3,14.5,31.3,62.4,54,41.2,7.89,38,< 0,59.1,15.4
CC(C)n1cnc2c(NCc3ccccc3)nc(NCc3ccccc3)nc21,104,58.3,7.56,< 0,< 0,45.5,60.5,< 0,< 0,< 0,< 0,17.1
O=C(Cn1cnc2ccccc2c1=O)Nc1ccccc1,100,84.1,-0.425,27.9,25.4,29.5,71.5,1.88,< 0,2.6,1.55,2.82
C[C@H]1COc2c(N3CCN(C)CC3)c(F)cc3c(=O)c(C(=O)O)cn1c23,92.1,104,-1.57,< 0,18,15.5,39.9,1.98,1.75,18.2,0.53,11.6
Nc1cccc(-c2nc(N)nc(NC3Cc4ccccc4C3)n2)c1,96.5,75.1,12.8,< 0,< 0,-7.13,22.3,< 0,< 0,< 0,< 0,-38.1
c1cnc(NCc2ccc(CNc3ncccn3)cc2)nc1,85.1,77.7,-9.29,9.96,14.8,13.7,35.1,< 0,< 0,3.69,< 0,25.6
Nc1nc(Nc2ccc3nc(-c4ccc(F)cc4)cc(N)c3c2)cc(-c2ccccc2)n1,-4.05,-8.47,-4.55,32.5,84.6,83,96.9,95.5,95,98.5,98.6,13.6
CCc1nc2ccc(Cl)cn2c1C(=O)NCc1ccc(N2CCC(c3ccc(OC(F)(F)F)cc3)CC2)cc1,91.1,113,7.13,22,< 0,31.7,102,< 0,< 0,4.46,< 0,72.1
Nc1nc2c(ncn2/C=C2/CC2(CO)CO)c(=O)[nH]1,102,5.45,-5.92,10.2,7.42,6.02,5.03,< 0,< 0,< 0,1.19,9.21
CCc1oc2ccccc2c1C(=O)c1ccc(O)cc1,152,112,9.97,< 0,17.5,29.1,6.67,< 0,< 0,< 0,9.06,39.9
COc1ccc(-n2cnc3cc(NCc4ccco4)ccc32)cc1,93.6,94.6,1.83,< 0,< 0,29.7,44.9,2.7,< 0,< 0,< 0,-16.1
c1ccc(Cn2c(-c3ccccn3)nc3ccccc32)cc1,75.8,117,1.97,-0.335,3.56,5.52,19.5,< 0,< 0,< 0,11.3,-11
CC(=O)N[C@H](C)C(=O)N[C@H](Cc1ccccc1)C(=O)O,91.7,87.7,8.11,< 0,-0.199,24.6,81.8,< 0,< 0,17.2,< 0,0.6
